The panel holds about 79,000 compounds, 15% with a hit somewhere; the sample as a whole holds those more often. Calls of active or inactive are those of the source. No stated cut-off is given here; in the data, active means growth inhibition above about 70%; inactive means the rest.
Experiments:
[1] = NCI Yeast Anticancer Drug Screen. Data for the mlh1 strain (AID 171);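 further: 0% = growth of vehicle-treated control cultures of the same strain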; settings: S. cerevisiae mlh1 strain growth inhibition, active compounds read high
Summary of the method: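 Inhibition values reflect reduced yeast growth in the presence of compound, referenced to vehicle controls, using a strain chosen for its alteration in DNA repair or cell cycle control.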

[2] = NCI Yeast Anticancer Drug Screen. Data for the sgs1 strain (AID 173);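 further: 0% = growth of vehicle-only control cultures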; settings: S. cerevisiae sgs1 mutant, active compounds read high
Summary of the method: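 Vehicle-treated cultures served as reference for growth inhibition of a yeast strain altered in DNA damage repair or cell cycle control after compound exposure.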

[3] = NCI Yeast Anticancer Drug Screen. Data for the mlh1 rad18 strain (AID 175); settings: S. cerevisiae mlh1 rad18 strain growth inhibition, active compounds read high
Summary of the method: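 Inhibition values reflect reduced growth of mutant yeast versus vehicle-treated controls following compound exposure; the mutations affect DNA damage repair.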

[4] = NCI Yeast Anticancer Drug Screen. Data for the rad18 strain (AID 177); settings: S. cerevisiae rad18 mutant growth inhibition, active compounds read high
Summary of the method: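 Steps: expose repair-mutant yeast to compound; measure growth; express as inhibition relative to vehicle control.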

[5] = NCI Yeast Anticancer Drug Screen. Data for the rad52 strain (AID 147);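 further: 0% = growth of vehicle-treated control cultures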; settings: S. cerevisiae rad52 mutant growth inhibition, active compounds read high
Summary of the method: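 Inhibition of yeast growth, referenced to vehicle controls, was the measured output for a strain with defective DNA damage repair.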

[6] = NCI Yeast Anticancer Drug Screen. Data for the rad50EPP+ strain (AID 151);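 further: 0% = growth of vehicle-treated control cultures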; settings: S. cerevisiae rad50 mutant strain, active compounds read high
Summary of the method: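 Genetically defined yeast (rad50EPP+, DNA damage repair alteration) is grown with compound, and inhibition of growth is expressed relative to vehicle-treated controls.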

[7] = NCI Yeast Anticancer Drug Screen. Data for the rad50 strain (AID 155);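 further: 0% = growth of vehicle-only cultures of the same strain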; settings: S. cerevisiae rad50 strain growth inhibition, active compounds read high
Summary of the method: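 DNA repair mutant yeast, compound exposure, growth read-out; inhibition is taken relative to vehicle.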

[8] = NCI Yeast Anticancer Drug Screen. Data for the mec2-1 strain (AID 157); settings: S. cerevisiae mec2-1 strain, active compounds read high
Summary of the method: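 Each compound was tested on mec2-1 yeast, a strain altered in DNA damage repair or cell cycle control. Growth inhibition is reported relative to vehicle.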

[9] = NCI Yeast Anticancer Drug Screen. Data for the rad14 strain (AID 159);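 further: 0% = growth of vehicle-treated control cultures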; settings: S. cerevisiae rad14 strain growth inhibition, active compounds read high
Summary of the method: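 DNA repair-defective yeast, compound-exposed; % growth inhibition derived by comparison with vehicle-treated controls.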

[10] = NCI Yeast Anticancer Drug Screen. Data for the sgs1 mgt1 strain (AID 161);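 further: 0% = growth of cultures given vehicle only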; settings: S. cerevisiae sgs1 mgt1 strain, active compounds read high
Summary of the method: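 Genetically altered yeast, compound exposure, growth inhibition relative to vehicle.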

[11] = NCI Yeast Anticancer Drug Screen. Data for the CLN2oe strain (AID 163);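 further: 0% = growth of vehicle-only control cultures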; settings: S. cerevisiae CLN2oe strain, active compounds read high
Summary of the method: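 First, the altered yeast strain was treated with each compound; second, its growth was measured; finally, inhibition was derived by comparison with vehicle controls.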

[12] = NCI Yeast Anticancer Drug Screen. Data for the cln2 rad14 strain (AID 165);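 further: 0% = growth equal to vehicle treated cultures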; settings: S. cerevisiae cln2 rad14 strain, active compounds read high
Summary of the method: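 Test compounds were added to cln2 rad14 yeast cultures; inhibition of growth was then determined by comparison with vehicle treatment.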

[13] = NCI Yeast Anticancer Drug Screen. Data for the bub3 strain (AID 167); settings: S. cerevisiae bub3 mutant strain, active compounds read high
Summary of the method: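 In this screen, a yeast mutant lacking normal mitotic checkpoint function is challenged with compound. Relative growth versus vehicle gives the inhibition value.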

[14] = NCI Yeast Anticancer Drug Screen. Data for the wt2 strain (AID 169);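 further: 0% = growth of vehicle-treated yeast cultures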; settings: S. cerevisiae wt2 strain growth inhibition, active compounds read high
Summary of the method: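 The panel's yeast strains carry defined changes in DNA repair or cell cycle genes. Each strain is grown with compound, and growth loss is scored relative to vehicle.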

[15] = at 5.0 µM (retest, dose inferred, filed as 0.5)
[16] = at 50.0 µM (retest, dose inferred, filed as 5.0)

Measured: growth inhibition

CC(=O)O/N=C/c1c2ccccc2cc2ccccc12
active: [3]; [15] 80% | [3]; [16] 92% | [4]; at 100.0 µM 83%
inactive: [1]; at 1.2 µM 1% | [1]; at 3.7 µM -1% | [1]; at 11.0 µM 1% | [1]; at 33.0 µM 17% | [1]; at 100.0 µM 52% | [2]; at 1.2 µM -1% | [2]; at 3.7 µM -1% | [2]; at 11.0 µM 3% | [2]; at 33.0 µM 29% | [2]; at 100.0 µM 58% | [3]; at 50.0 µM 33% | [4]; at 1.2 µM 0% | [4]; at 3.7 µM -1% | [4]; at 11.0 µM 11% | [4]; at 33.0 µM 54%

COc1cc(C(C)(C)C)cc(OC)c1C(O)(c1c(OC)cc(C(C)(C)C)cc1OC)c1c(OC)cc(C(C)(C)C)cc1OC
active: [5]; at 11.0 µM 88% | [5]; at 33.0 µM 92% | [5]; at 100.0 µM 84% | [6]; at 11.0 µM 87% | [6]; at 33.0 µM 92% | [6]; at 100.0 µM 83% | [7]; at 11.0 µM 92% | [7]; at 33.0 µM 93% | [7]; [16] 94% | [7]; at 50.0 µM 78% | [7]; at 100.0 µM 88% | [8]; [15] 81% | [8]; at 11.0 µM 90% | [8]; at 33.0 µM 94% | [8]; [16] 96% | [8]; at 50.0 µM 79.7% | [8]; at 100.0 µM 90% | [9]; at 11.0 µM 88% | [9]; at 33.0 µM 91% | [9]; at 100.0 µM 86% | [10]; [16] 97% | [10]; at 50.0 µM 80.1% | [11]; at 11.0 µM 87% | [11]; at 33.0 µM 93% | [11]; at 100.0 µM 89% | [12]; [16] 96% | [12]; at 50.0 µM 77.3% | [13]; [15] 76% | [13]; at 11.0 µM 92% | [13]; at 33.0 µM 94% | [13]; [16] 96% | [13]; at 50.0 µM 75.8% | [13]; at 100.0 µM 85% | [14]; at 11.0 µM 92% | [14]; at 33.0 µM 94% | [14]; at 100.0 µM 82% | [1]; at 11.0 µM 89% | [1]; at 33.0 µM 94% | [1]; at 100.0 µM 88% | [3]; [16] 93% | [3]; at 50.0 µM 76.1% | [4]; at 11.0 µM 93% | [4]; at 33.0 µM 94% | [4]; at 100.0 µM 87%
inactive: [5]; at 1.2 µM -10% | [5]; at 3.7 µM 33% | [6]; at 1.2 µM -1% | [6]; at 3.7 µM 14% | [7]; at 1.2 µM 25% | [7]; at 3.7 µM 30% | [7]; [15] 33% | [8]; at 1.2 µM -22% | [8]; at 3.7 µM 32% | [9]; at 1.2 µM -24% | [9]; at 3.7 µM -28% | [10]; [15] 13% | [11]; at 1.2 µM 31% | [11]; at 3.7 µM 45% | [12]; [15] 47% | [13]; at 1.2 µM -25% | [13]; at 3.7 µM 44% | [14]; at 1.2 µM -17% | [14]; at 3.7 µM 15% | [1]; at 1.2 µM -19% | [1]; at 3.7 µM -12% | [3]; [15] 15% | [4]; at 1.2 µM -4% | [4]; at 3.7 µM 10%
